About 83,000 compounds went through this panel and 20% of them were active in at least one assay; those are over-represented in the sample as a whole.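 A percent growth of 40 corresponds to 60% growth inhibition; 0 means no net growth; -100 means all cells died. Active threshold: below 10.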 Unmarked numbers belong to inactive results. Active and inactive are the calls of the source.
Experiments:
Assay in all cases: NCI-60 one-dose screen, 48 h (100 = growth as untreated, 0 = no growth, -100 = all killed)
Conditions in all cases: 10 µM unless noted
NCI-H23 lung = system: NCI-H23 lung
NCI-H226 lung = system: NCI-H226 lung
NCI-H322M lung = system: NCI-H322M lung
HOP-62 NSCLC = system: HOP-62 NSCLC
NCI-H460 lung = system: NCI-H460 lung
NCI-H522 lung = system: NCI-H522 lung
A549/ATCC NSCLC = system: A549/ATCC NSCLC
786-0 renal = system: 786-0 renal
COLO 205 colon = system: COLO 205 colon
DU-145 prostate = system: DU-145 prostate
K-562 leukemia = system: K-562 leukemia
MALME-3M melanoma = system: MALME-3M melanoma
MDA-MB-231 breast = system: MDA-MB-231 breast
RXF 393 renal = system: RXF 393 renal
SF-268 CNS = system: SF-268 CNS
SF-295 CNS = system: SF-295 CNS
SF-539 CNS = system: SF-539 CNS
UACC-257 melanoma = system: UACC-257 melanoma
M14 melanoma = system: M14 melanoma

Row | SMILES | growth (NCI-H23 lung) | growth (NCI-H226 lung) | growth (NCI-H322M lung) | growth (HOP-62 NSCLC) | growth (NCI-H460 lung) | growth (NCI-H522 lung) | growth (A549/ATCC NSCLC) | growth (786-0 renal) | growth (COLO 205 colon) | growth (DU-145 prostate) | growth (K-562 leukemia) | growth (MALME-3M melanoma) | growth (MDA-MB-231 breast) | growth (RXF 393 renal) | growth (SF-268 CNS) | growth (SF-295 CNS) | growth (SF-539 CNS) | growth (UACC-257 melanoma) | growth (M14 melanoma)
1 | COc1cc(C2CC(c3ccc(Cl)cc3)=NN2C=O)ccc1Oc1ccnc2cc(Cl)ccc12 (stereo not drawn) | 65.2% | 51.4% | 88.2% | 53.1% | 65.2% | 47.2% | 59.1% | 78.6% | 94.5% | 85.7% | 72.5% | 64% | 56.9% | 64.2% | 68.6% | 66.2% | 66.2% | 66.8% | 92.4%
2 | Fc1ccc(-c2cnc3nonc3n2)c(F)c1 | 88.7% | 102% | 98.4% | 93.7% | 107% | 84% | 109% | 104% | 92.5% | 100% | 68% | 105% | 78% | 111% | 84.8% | 109% | 98.6% | 96.6% | 97.2%
3 | CC(=O)O[C@H]1CC[C@]2(C)[C@H]3CC=C4[C@@H]5CC(C)(C)CC[C@]5(C(=O)OCC(COC(=O)C(Cl)Cl)(COC(=O)C(Cl)Cl)NC(=O)C(Cl)Cl)CC[C@@]4(C)[C@]3(C)CC[C@H]2C1(C)C | 87.6% | 94.2% | 89.1% | 79% | 49.4% | 41.1% | 31.5% | 63.9% | 47.8% | 62.2% | 38.8% | 83.1% | 82.9% | 74.7% | 56.1% | 80.4% | 86.8% | 42.5% | 67.2%
4 | Cn1cnc([N+](=O)[O-])c1S(=O)(=O)Oc1ccccc1 | 101% | 91.6% | 109% | 96.1% | 105% | -75.7% (active) | 106% | 95.2% | -16.9% (active) | 70.4% | 31.8% | -60.9% (active) | 99.4% | 74.1% | 101% | 110% | 93.8% | 90.9% | 53.1%
5 | O=c1nc(-c2ccccc2)c2cc(-c3ccc(N4CCOCC4)cc3)ccc2[nH]1 | 86.3% | 72.1% | 68.9% | 73.7% | 79.7% | 68.3% | 64.3% | 78.6% | 82.5% | 79.7% | 71.8% | 98.4% | 78.4% | 73.4% | 94.3% | 88.6% | 94.9% | 71.6% | 92.3%
6 | COc1ccc2[nH]cc(C3(c4c[nH]c5ccc(OC)cc45)C(=O)Nc4ccc(Cl)cc43)c2c1 | 80.3% | 108% | 85.5% | 85.2% | 6.57% (active) | 65.7% | 63.6% | 74.1% | 69.2% | 66.9% | 6.2% (active) | 78.9% | 82.4% | 94.5% | 40.8% | 59.6% | 74.8% | 86.5% | 73.8%
7 | O=c1c2cc(Br)cc(Br)c2nc(-c2ccc(Cl)cc2)n1/N=C\c1ccccc1F | 62.9% | 51.2% | 52.5% | 27.4% | 39.1% | 51.3% | 57.1% | -34% (active) | 66.3% | 96% | 72.1% | 90.4% | 55.1% | 72.9% | 73.3% | 29.8% | 81.9% | 89.9% | 81.8%
8 | COc1ccc(C2c3cccn3-c3ccccc3N2C(C)=O)cc1 (stereo not drawn) | 99.3% | 97.3% | 82.6% | 88.8% | 97.4% | 122% | 110% | 106% | 100% | 108% | 42% | 93% | 103% | 99.2% | 95.8% | 98.7% | 108% | 109% | 96.2%
9 | O=C(Cc1ccc([N+](=O)[O-])cc1)Oc1ccccc1 | 109% | 111% | 103% | 102% | 114% | 97.2% | 111% | 104% | 109% | 129% | 104% | 146% | 108% | 122% | 111% | 121% | 105% | 110% | 106%
10 | CCN(CC)CCNC(=O)n1cc(-c2ccncc2)c(-c2ccc(Cl)c(OC)c2)n1 | 98% | 61.5% | 118% | 66.8% | 104% | 81.9% | 77.5% | 72% | 70.1% | 97.8% | 85.9% | 114% | 79.5% | 85.3% | 67.9% | 97.7% | 75% | 93.1% | 78.6%
11 | COc1ccc(/C(C)=N/NC(=O)CSc2nc3ccccc3c(=O)n2CCc2ccc(S(N)(=O)=O)cc2)cc1 | 29.9% | 49% | 32.3% | -0.117% (active) | -29.5% (active) | 9.28% (active) | -26.9% (active) | -68.1% (active) | 33.5% | 1.74% (active) | 30.4% | -21.4% (active) | -10.9% (active) | 29.7% | 28.3% | 28.5% | 14.4% | 25.9% | 38.4%
12 | c1ccc(CCn2cccc2)nc1 | 106% | 107% | 122% | 98% | 123% | 106% | 109% | 103% | 94.8% | 104% | 98.6% | 114% | 94.9% | 116% | 96.5% | 114% | 106% | 108% | 106%
13 | CC1CCN(CCCCCOc2ccc3oc4ccc(Cl)cc4c(=O)c3c2)CC1 | 73.6% | 94.7% | 79.8% | 77.1% | 26.6% | 52.9% | 47.5% | 45.8% | 21.7% | 78.9% | 9.6% (active) | 81.6% | 48% | 71% | 77.5% | 78.7% | 74.6% | 5.99% (active) | -54% (active)
14 | COc1nccc2c(Sc3ccccc3)nc(N)nc12 | 98.8% | 103% | 110% | 113% | 109% | 88.1% | 104% | 88.9% | 117% | 104% | 93% | 137% | 100% | 117% | 105% | 103% | 119% | 111% | 118%
15 | CCSCC1CC(O)(c2ccccc2)C(c2ccccc2)C(c2ccc(F)cc2)O1 (stereo not drawn) | -6.5% (active) | -4.42% (active) | 3.59% (active) | -13.3% (active) | -16.3% (active) | 10.6% | 3.27% (active) | -49.5% (active) | -70.2% (active) | 3.1% (active) | 7.77% (active) | -37.6% (active) | -8.82% (active) | -12.4% (active) | 1.85% (active) | -22.4% (active) | 4.38% (active) | 4.92% (active) | -45.8% (active)
16 | CCN1C(=O)C(C)C=C(C)C=C1C (stereo not drawn) | 102% | 102% | 108% | 105% | 113% | 84.5% | 105% | 115% | 104% | 90.7% | 95.3% | 104% | 112% | 106% | 103% | 59.8% | 112% | 107% | 120%
17 | O=C(c1ccccc1)c1cccc(C(Br)Br)c1 | 92.8% | 101% | 95.1% | 86.7% | 66.4% | 66% | 86.9% | 100% | 96.6% | 93.7% | 46.4% | 88.9% | 103% | 95.7% | 95.5% | 76.2% | 95.2% | 105% | 72.1%

Reference: PubChem BioAssay (NCI)
